Values joined by “and” are separate entries in the source; they are usually repeats but may differ in a detail not shown here. Identical values can stand only once. Inconclusive results are not listed. Active and inactive are the calls of the source. Calls follow the shape of the dose curve; as a rule, active = well fitted curve in the direction sought with a large enough effect; inconclusive = small, poorly fitted or top-dose-only effect, or another doubt; inactive = no such curve, though single readings can be large; an effect the other way counts as inactive or inconclusive. Numbered stars: 1 amine (or outer) side, 2 acyl side, 3 side chain; on linkers, the order of the positions; unused ones are H or OH. Bridge positions count the residues as written; N and C are the ends. Square brackets hold non-standard residues; d marks the D form. Peptide text beside a SMILES is read from it. * marks the point of attachment. ξ: configuration not given here. ξhTyr(3S-OH,4S-OH,3'-OSO3H) = NC(C(=O)O)[C@H](O)[C@@H](O)c1ccc(O)c(OS(=O)(=O)O)c1; Orn(4R-OH,5R-OH) = O=C([C@H](C[C@@H](O)[C@@H](O)N[*:3])N[*:1])[*:2]; X6 = CCCCCOc1ccc(-c2cc(-c3ccc(C(=O)*)cc3)no2)cc1; X7 = C[C@H]1CN([*:1])C(C(=O)[*:2])[C@H]1O; ξGln(3R-OH) = NC(=O)C[C@@H](O)C(N)C(=O)O; ξPro(4R-OH) = O=C(O)C1C[C@@H](O)CN1; ξThr(3R) = C[C@@H](O)C(N)C(=O)O
How the values were obtained:
[1] = target: Cellular tumor antigen p53 (Homo sapiens) (UniProt P04637); experiment: Primary qHTS for small molecule compounds that upregulate eGFP-tagged delta133p53alpha (in N-terminal) cells. (AID 2060322); conditions: NCI-H358 eGFP-delta133p53alpha fluorescence, 24 h; activation: active compounds read high; also: nearly all actives have a fitted effect of over 75% in size; also: potency is read from the fitted curve at half-maximal effect;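 as to activation: 0% = DMSO vehicle and 100% = reference activator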
Sequence of Cellular tumor antigen p53 (Homo sapiens) (P04637 whole entry, looked up): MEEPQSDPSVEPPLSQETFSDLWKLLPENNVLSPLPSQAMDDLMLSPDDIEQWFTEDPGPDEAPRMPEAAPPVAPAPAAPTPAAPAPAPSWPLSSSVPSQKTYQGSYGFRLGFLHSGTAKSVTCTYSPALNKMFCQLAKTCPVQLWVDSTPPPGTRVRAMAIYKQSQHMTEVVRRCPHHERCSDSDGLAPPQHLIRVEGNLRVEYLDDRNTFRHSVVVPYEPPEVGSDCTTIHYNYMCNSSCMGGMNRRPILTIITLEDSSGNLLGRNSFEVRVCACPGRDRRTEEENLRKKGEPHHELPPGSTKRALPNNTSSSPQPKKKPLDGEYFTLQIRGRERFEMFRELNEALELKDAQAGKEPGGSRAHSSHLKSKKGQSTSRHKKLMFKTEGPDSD
In short: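 NCI-H358 cells pre-induced 24 h with 10 ng/ml doxycycline to express N-terminal eGFP-delta133p53alpha, then dosed 24 h at 37C without doxycycline; fixed, Hoechst-stained, GFP intensity by laser scanning cytometry, normalized to DMSO (0%) and 57.5 uM 5-azacytidine (100%).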

[2] = target: Aldehyde dehydrogenase, mitochondrial (Homo sapiens) (UniProt P05091); experiment: qHTS for Inhibitors of the Aldehyde Dehydrogenase Family (ALDH2) Primary screen (AID 2061308); conditions: ALDH2 enzyme inhibition qHTS, 1536-well; series mostly up to 56 µM;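 also: plate controls were vehicle for no effect and reference inhibitor for full effect; nearly all actives have a fitted effect of over 55% in size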
[3] = target: Retinaldehyde dehydrogenase 3 (Homo sapiens) (UniProt P47895); experiment: qHTS for Inhibitors of the Aldehyde Dehydrogenase Family (ALDH1A3) Validation screen (AID 2061312); conditions: ALDH1A3 enzyme inhibition qHTS validation, fluorescence; series mostly up to 84.7 µM; also: % is scaled to controls: 0 for no effect and ±100 for the full control effect; nearly all actives have a fitted effect of over 45% in size
[4] = target: Retinaldehyde dehydrogenase 3 (Homo sapiens) (UniProt P47895); experiment: qHTS for Inhibitors of the Aldehyde Dehydrogenase Family (ALDH1A3) Primary screen (AID 2061315); conditions: ALDH inhibition qHTS; series mostly up to 56 µM;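 also: plate controls were DMSO vehicle for no effect and reference inhibitor for full effect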

CN(C)CCn1cc(-c2ccc(F)cc2)c(-n2cccc2)n1
inactive: activation [1] -10.5% | Potency [2] | Potency [3] | Potency [4]

CC1(C)CCC(C)(C)c2cc(C3(c4ccc(C(=O)O)cc4)OCCO3)ccc21
inactive: activation [1] 2.39% | Potency [2] | Potency [3] | Potency [4]

O=C(Nc1ccc(F)cc1)N1CCc2ccccc2C1c1ccc(C(F)(F)F)cc1 (stereo not given)
inactive: activation [1] 13.4% | Potency [2] | Potency [3] | Potency [4]

Oc1ccc2nc(CN3CCC(Cc4ccccc4F)CC3)[nH]c2c1
inactive: activation [1] -1.91% | Potency [2] | Potency [3] | Potency [4]

O=C(OC(C(F)(F)F)C(F)(F)F)N1CCN(Cc2cccc(Oc3ccccc3)c2)CC1
inactive: activation [1] 1.43% | Potency [2] | Potency [3] | Potency [4]

Cc1cc(OCCN2CCOCC2)nn1-c1ccc2ccccc2c1
inactive: activation [1] 4.3% | Potency [2] | Potency [3] | Potency [4]

CCOc1ccc(-c2nc(-c3cccc4c3CCC4NCCO)no2)cc1OCC (stereo not given)
inactive: activation [1] -0.955% | Potency [2] | Potency [3] | Potency [4]

Cc1ccc(-n2nc(C(C)(C)C)cc2NC(=O)Nc2cc(COc3cccnc3)[nH]n2)cc1
inactive: activation [1] 6.21% | Potency [2] | Potency [3] | Potency [4]

Cc1ccc(Nc2cc(-c3cccc(N4C(=O)c5ccccc5C4=O)c3)ncn2)cc1NS(C)(=O)=O
inactive: activation [1] 19.8% and 20% | Potency [2] | Potency [3] | Potency [4]

CCC1C(=O)N(C)c2cnc(Nc3ccc(C(=O)NC4CCC(N5CCN(CC6CC6)CC5)CC4)cc3OC)nc2N1C(C)C (stereo not given)
inactive: activation [1] 37.2% | Potency [2] | Potency [3] | Potency [4]

COc1ccc2cc(-c3cc(-c4cc(Cl)cc(Cl)c4)nn3C(C)c3ccc(C(=O)NCCC(=O)O)cc3)ccc2c1 (stereo not given)
inactive: activation [1] 29.1% | Potency [2] | Potency [3] | Potency [4]

CC(C)(O)c1ccn2c(-c3ccc(F)c(-c4ccc(F)cc4C#N)c3)cnc2c1F
inactive: activation [1] -22.4% | Potency [2] | Potency [3] | Potency [4]

CSc1ccc(C(=O)N[C@@H]2CCCC[C@@H]2NC(=O)CNC(=O)c2cc(C(F)(F)F)ccc2NC(=O)NC(C)C)cc1
inactive: activation [1] -22% | Potency [2] | Potency [3] | Potency [4]

CC(C)CCNC(=O)c1ccc2c(c1)nc(Nc1n[nH]c3ccc(-c4ccccc4OC(F)(F)F)cc13)n2C1CCC(O)CC1 (stereo not given)
inactive: activation [1] 6.21% | Potency [2] | Potency [3] | Potency [4]

CCCCNc1ccc(-c2ccc(CN3CCOCC3)cn2)c(NC2CCC(O)CC2)c1 (stereo not given)
inactive: activation [1] 1.91% | Potency [2] | Potency [3] | Potency [4]

COc1cc(-n2cnc3cc(-c4ccc(Cl)cc4)sc3c2=O)ccc1OCCN1CCCC1
inactive: activation [1] 18.1% | Potency [2] | Potency [3] | Potency [4]

CNc1ccc([N+](=O)[O-])cc1-n1cnc(-c2ccc(C(F)(F)F)cc2)c1
inactive: activation [1] 5.25% | Potency [2] | Potency [3] | Potency [4]

CCOC(=O)[C@H](CCc1ccccc1)CC1(C(=O)N[C@H]2CCc3ccccc3N(CC(=O)O)C2=O)CCCC1
inactive: activation [1] 6.21% | Potency [2] | Potency [3] | Potency [4]

CC(C)c1nnc(-c2ccc(-c3ccccc3)nc2)n1-c1cccc2nonc12
inactive: activation [1] -5.73% | Potency [2] | Potency [3] | Potency [4]

CC(C)(C#N)c1ccc(N2C(=O)OCc3cnc4ccc(-c5cnc6ccccc6c5)cc4c32)cc1
inactive: activation [1] -3.82% | Potency [2] | Potency [3] | Potency [4]

Cc1onc(-c2ccccc2)c1C(=O)N1CCN(c2ccc([N+](=O)[O-])cc2Cl)CC1
inactive: activation [1] -0.477% | Potency [2] | Potency [3] | Potency [4]

COc1cccc(-n2nc(C(=O)O)cc2-c2ccc(C3CCCCC3)c(Cl)c2)c1
inactive: activation [1] 1.43% | Potency [2] | Potency [3] | Potency [4]

CC1CC(OC(=O)C(O)c2ccccc2)CC(C)(C)C1 (stereo not given)
inactive: activation [1] 1.43% | Potency [2] | Potency [3] | Potency [4]

NCc1c[nH]c(=S)n1[C@@H]1CCc2c(F)cc(F)cc2C1
inactive: activation [1] 0% | Potency [2] | Potency [3] | Potency [4]

Cc1cc(C)c(-n2cc(C)c3c(Cl)nc(C)nc32)c(C)c1
inactive: activation [1] -3.82% | Potency [2] | Potency [3] | Potency [4]

CC(C)[C@@H](C)/C=C/[C@@H](C)[C@H]1CC[C@H]2C3=CC=C4C[C@@H](O)CC[C@]4(C)[C@H]3CC[C@]12C
inactive: activation [1] 14.3% | Potency [2] | Potency [3] | Potency [4]

CCCCCOc1ccc(-c2cc(-c3ccc(C(=O)N[C@H]4C[C@@H](O)[C@@H](O)NC(=O)C5[C@@H](O)[C@@H](C)CN5C(=O)C([C@H](O)CC(N)=O)NC(=O)C([C@H](O)[C@@H](O)c5ccc(O)c(OS(=O)(=O)O)c5)NC(=O)C5C[C@@H](O)CN5C(=O)C([C@@H](C)O)NC4=O)cc3)no2)cc1 (stereo partly drawn) (X6-[Orn(4R-OH,5R-OH)][ξThr(3R)][ξPro(4R-OH)][ξhTyr(3S-OH,4S-OH,3'-OSO3H)][ξGln(3R-OH)][X7]; lactam 1-C)
inactive: activation [1] -0.955% | Potency [2] | Potency [3] | Potency [4]

CCCCS(=O)(=O)NC(Cc1ccc(OCCCCC2CCNCC2)cc1)C(=O)O (stereo not given)
inactive: activation [1] 12.9% | Potency [2] | Potency [3] | Potency [4]

CNC(C)C(=O)NC(C(=O)N1CCCC1C(=O)Nc1snnc1-c1ccccc1)C1CCCCC1 (stereo not given)
inactive: activation [1] 11% | Potency [2] | Potency [3] | Potency [4]

CC(C)c1ccc(NC(=O)Cn2cnc3c2c(=O)n(C)c(=O)n3C)cc1
inactive: activation [1] -14.8% | Potency [2] | Potency [3] | Potency [4]

Cc1cccc(C)c1OCc1cc(C(=O)N2CCC(c3ccncc3)CC2)no1
inactive: activation [1] 0.955% | Potency [2] | Potency [3] | Potency [4]

CC(C)c1ccccc1OC(=O)NCCc1ccc2ccccc2c1
inactive: activation [1] 2.39% | Potency [2] | Potency [3] | Potency [4]

Cc1nc2n(c(=O)c1CCN1CCC(c3noc4cc(F)ccc34)CC1)CCC[C@H]2O
inactive: activation [1] 9.21% and -6.21% | Potency [2] | Potency [3] | Potency [4]

Cc1ccnc(NC(=O)C(C)c2cccc(C(=O)c3ccccc3)c2)c1 (stereo not given)
inactive: activation [1] -19.6% | Potency [2] | Potency [3] | Potency [4]

O=C1CSc2ccccc2N1Cc1cccc(C(F)(F)F)c1
inactive: activation [1] 3.34% | Potency [2] | Potency [3] | Potency [4]

CNc1cc(OC)c(C(=O)N[C@@H]2CCN(Cc3ccccc3)[C@@H]2C)cc1Cl
inactive: activation [1] 12.4% | Potency [2] | Potency [3] | Potency [4]

O=C(c1cc(Cc2n[nH]c(=O)c3ccccc23)ccc1F)N1CCCNCC1
inactive: activation [1] -4.3% | Potency [2] | Potency [3] | Potency [4]

Cc1cc(N2CCN([C@@H]3CN[C@H](C(=O)N4CCSC4)C3)CC2)n(-c2ccccc2)n1
inactive: activation [1] -1.91% | Potency [2] | Potency [3] | Potency [4]

COc1ccc(-c2cnc3ccc(NCc4ccc(S(N)(=O)=O)cc4)nn23)cc1OC
inactive: activation [1] 5.73% | Potency [2] | Potency [3] | Potency [4]

O=C(NCCN1CCC(n2c(=O)[nH]c3ccccc32)CC1)c1ccc2ccccc2c1
inactive: activation [1] -1.43% | Potency [2] | Potency [3] | Potency [4]

CC(=O)O[C@]1(C(C)=O)CC[C@H]2[C@@H]3C[C@H](C)C4=CC(=O)C=C[C@]4(C)[C@@]3(F)[C@@H](O)C[C@@]21C
inactive: activation [1] 1.91% | Potency [2] | Potency [3] | Potency [4]

CC1(C(=O)Nc2ccc(F)nc2)CCCN1c1nc(Nc2cc(C3CC3)[nH]n2)c2cccn2n1 (stereo not given)
inactive: Potency [2] | Potency [3] | Potency [4]
active: Potency [1] 30.1 µM

C[C@@H](O)[C@H](NC(=O)c1ccc(C#Cc2ccc(CN3CCOCC3)cc2)cc1)C(=O)NO
inactive: activation [1] -6.68% | Potency [2] | Potency [3] | Potency [4]

COc1cnc(-n2cnc(C)n2)c2[nH]cc(C(=O)C(=O)N3CCN(C(=O)c4ccccc4)CC3)c12
inactive: activation [1] 3.34% | Potency [2] | Potency [3] | Potency [4]

CCCCCCOC(=O)/N=C(\N)c1ccc(NCc2nc3cc(C(=O)N(CCC(=O)OCC)c4ccccn4)ccc3n2C)cc1
inactive: activation [1] -0.955% | Potency [2] | Potency [3] | Potency [4]

CCCCN1CCCC[C@H]1C(=O)Nc1c(C)cccc1C
inactive: activation [1] -18.6% and -5.25% | Potency [2] | Potency [3] | Potency [4]

O=C(c1cc2c(cc1F)OC(c1ccc(F)cc1)(c1ccc(Cl)cc1Cl)O2)N1CCOCC1 (stereo not given)
inactive: activation [1] -4.3% | Potency [2] | Potency [3] | Potency [4]

COc1ccccc1N1CCN(CC(C(=O)NC(C)(C)C)c2ccccc2)CC1 (stereo not given)
inactive: activation [1] -12.4% | Potency [2] | Potency [3] | Potency [4]

CC(C)(C[C@@](O)(Cc1cc2ccncc2[nH]1)C(F)(F)F)c1cc(F)ccc1O
inactive: activation [1] 13.4% | Potency [2] | Potency [3] | Potency [4]

O=C(Nc1cc(-c2ccccc2)nn1-c1ccccc1)c1ccc([N+](=O)[O-])cc1
inactive: activation [1] -11% | Potency [2] | Potency [3] | Potency [4]

O=C1C(Cc2ccc(O)cc2)N2C(=O)CCN(C(=O)NCc3ccccc3)C2CN1Cc1cccc2ccccc12 (stereo not given)
inactive: activation [1] 19.6% | Potency [2] | Potency [3] | Potency [4]

O=C(CSc1nc2c(c(=O)n1-c1ccccc1)SCC2)Nc1ccc(-c2ccccc2)cn1
inactive: activation [1] 11.5% | Potency [2] | Potency [3] | Potency [4]

CCOc1c2c(c(OCC)c3ccccc13)C(=O)N(c1ccc(CC(=O)NS(=O)(=O)c3ccccc3)cc1)C2
inactive: activation [1] -25.3% | Potency [2] | Potency [3] | Potency [4]

Cc1ccc(CCCO)c(NCc2ccc3nc(NCCCN4CCOCC4)n(Cc4nc(C)ccc4O)c3c2)c1
inactive: activation [1] 14.3% | Potency [2] | Potency [3] | Potency [4]

N#CC(c1ccnc(OCc2ccc(CN3CCOCC3)cc2)n1)c1nc2ccccc2s1 (stereo not given)
inactive: activation [1] 0.477% | Potency [2] | Potency [3] | Potency [4]
